Sampled rows, rich in hits. Any-hit rate of the full collection: about 1.6%.
Efflux pump inh: inhibitors of Candida efflux pumps in yeast, primary screen, S. cerevisiae, Nile Red, multiplex; AID 485275, 2010; hit rate 0.44% among 330,000; S. cerevisiae Candida pump triplex; inhibition, % at 10 µM;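 active means plate passing quality check with inhibition over a set limit, or well fluorescence over plate mean plus 4 SD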;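 further: Nile Red retained in pooled yeast measured as flow cytometry median fluorescence; 0% = buffer negative control and 100% = Enniatin B positive control; higher means more Nile Red kept so more efflux inhibition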
ATG4B inhibitor: ATG4B protease inhibitors, primary screen, biochemical, fluorescence, uHTS; hit rate 0.51% among 340,000; Cysteine protease ATG4B (Homo sapiens), Q9Y4P1; ATG4B cleavage of LC3-PLA2, NBD-HPC fluorescence, 1 h; inhibition, % at 8.33 µM; in the data active means inhibition above about 40%
Target sequence (Q9Y4P1 whole entry, looked up): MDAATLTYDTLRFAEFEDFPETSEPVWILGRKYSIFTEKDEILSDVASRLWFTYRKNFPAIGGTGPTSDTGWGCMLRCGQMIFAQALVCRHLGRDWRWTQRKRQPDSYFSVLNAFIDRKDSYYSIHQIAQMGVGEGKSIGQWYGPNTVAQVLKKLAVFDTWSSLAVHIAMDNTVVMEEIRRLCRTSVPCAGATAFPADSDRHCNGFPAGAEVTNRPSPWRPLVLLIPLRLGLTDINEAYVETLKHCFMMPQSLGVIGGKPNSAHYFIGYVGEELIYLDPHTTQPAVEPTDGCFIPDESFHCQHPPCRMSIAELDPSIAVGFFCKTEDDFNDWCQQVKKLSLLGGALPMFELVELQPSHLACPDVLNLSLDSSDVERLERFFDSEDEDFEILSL
CR mimetic SO: reduction of superoxide in aged yeast, primary screen, HTS; AID 2690, 2010; superoxide response (% of plate mean), % at 10 µM; S. cerevisiae aged cells, superoxide DHE fluorescence; hits give low values; hit rate 0.18% among 330,000;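 active means superoxide response under a set limit, about three screen SD below normal, cut at about 65% in these data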;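 further: yeast aged for seven days with compound at 30 °C before DHE staining; 100% = average MFI of all compound-treated wells on the plate with controls excluded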
GRK2 aptamer HTS: compounds blocking aptamer binding on GRK2 – biochemical, human GRK2, bead flow cytometry, HTS, primary screen | hit rate 0.59% among 330,000 | inhibition of aptamer binding, % at 10 µM | FAM-aptamer displacement from GRK2 | AID 488847, 2010 | Beta-adrenergic receptor kinase 1 (Homo sapiens), P25098;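 active means inhibition of aptamer binding above 40%, roughly 3 SD of noise, on plates passing a quality check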;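 further: median bead fluorescence of bound FAM aptamer so fluorescent compounds give negative values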
GRK2 CP1: GRK2 aptamer-displacing inhibitors, retest, confirmation, biochemical, cherry pick 1, bead flow cytometry | shares compounds with GRK2 aptamer HTS | aptamer displacement, % at 10 µM | hit rate 4% among 2,000 | AID 504451, 2011 | bead-bound GRK2, FAM-aptamer displacement;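 active means aptamer displacement above 40%, near three times the noise of non-fluorescent compounds, on plates passing quality checks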;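 further: negative values mostly reflect intrinsic compound fluorescence rather than true enhancement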
Aptamer quench SP: aptamer fluorescence quenching in GRK2 counter-screen. Carboxyfluorescein RNA aptamer on beads, flow cytometry quenching; hits give low values. 2,000 tested, under 10 active. fluorescence response (% of DMSO), % at 10 µM. shares compounds with GRK2 aptamer HTS. AID 504580;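 active means compounds that quench the bead-bound fluorescent RNA probe, cutting fluorescence to under half of the solvent control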;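 further: counterscreen run without GRK2 so only probe quenching by compound is measured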
GRK2 confirm 2: GRK2 aptamer-displacing inhibitors, hit retest, confirmation, biochemical, cherry pick 2, bead flow cytometry. shares compounds with GRK2 aptamer HTS. bead-bound GRK2, FAM-aptamer displacement. inhibition of aptamer binding, % at 10 µM. 360 tested, under 10 active. AID 504782, 2011;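 active means inhibition of aptamer binding above 40%, about triple the noise seen with nonglowing compounds, on plates passing quality control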;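 further: negative values mostly come from compounds that fluoresce themselves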
FAM quench CP2: quenches fluorescent RNA aptamer, GRK2 hit artifact | shares compounds with GRK2 aptamer HTS | carboxyfluorescein RNA aptamer beads, flow cytometry quenching; hits give low values | fluorescence response vs DMSO, % at 10 µM | 360 tested, under 10 active;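 active means response vs DMSO under 50%, meaning signal dropped by over half, treated as fluorescence quencher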;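 further: labelled aptamer on streptavidin beads without GRK2 as a quench counter-screen; 100% = bead fluorescence of DMSO wells and lower means quenching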
* hit, by the source's call; / = not tested or not shown.

SMILES	Efflux pump inh	ATG4B inhibitor	CR mimetic SO	GRK2 aptamer HTS	GRK2 CP1	Aptamer quench SP	others
Cc1ccnc(NC(=O)COC(=O)c2ccc(F)cc2F)n1	-0.1	25.7	130.8	24.0	5.6	94.5
Cc1cc(C)cc(N(C(=O)CNC(=O)c2ccco2)C(C(=O)NC2CCCCC2)c2cccnc2)c1 (configuration not stated)	-0.1	-8.5	77.7	1.0	/	/
O=C(NCc1ccc(Cl)cc1)c1cc(S(=O)(=O)N2CCCCC2)c[nH]1	0.3	-1.9	118.1	43.0*	2.2	96.3
O=C(N/N=C/c1cccnc1)c1cccc(NC(=O)c2ccc(Cl)cc2)c1	0.1	-1.2	97.5	39.0	-4.7	93.1
Cc1csc(Nc2cccc3ccccc23)n1	-0.1	7.6	95.5	0.0	/	/
Cc1ccc(-c2cc3onc(-c4ccccc4)c3c(=O)n2C)cc1	-0.1	-6.1	101.7	0.0	/	/
COCCNCCCOc1ccc(C(C)(C)c2ccccc2)cc1	0.0	2.8	98.5	100.0*	/	/	GRK2 confirm 2=-1.4;FAM quench CP2=101.0
COc1ccc(CNS(=O)(=O)c2ccc3c(c2)C(C)(C)C(=O)N3C)cc1	0.6	3.7	103.7	2.0	/	/
CC(C)(C)NS(=O)(=O)c1ccc(NC(=O)c2cc(-c3ccccc3)nc3ccccc23)cc1	-0.1	-16.1	107.4	0.0	/	/
Cn1nccc1C(=O)Nc1ccc2c(c1)OCCO2	-0.1	-1.3	88.7	100.0*	2.6	94.8
COc1ccc(CNC(=O)C2(CC(=O)NC(C)(C)C)CCCC2)cc1	0.0	6.6	93.5	2.0	/	/
CC(Nc1nc(-c2cccc(Br)c2)cs1)c1nc2cc(Cl)c(N3CCCCC3)cc2n1CCOCCO (configuration not stated)	0.1	-9.5	106.6	3.0	2.5	99.7
Fc1cc(F)cc(Nc2nc(Cl)nc(NC3CCCC3)n2)c1	-0.3	3.5	103.2	6.0	/	/
COC(=O)C1CC(c2c(OC)cc(OC)cc2OC)=NO1 (configuration not stated)	0.0	-20.1	89.5	0.0	/	/	GRK2 confirm 2=16.8;FAM quench CP2=99.0
O=C(CSc1nnc2n(C3CCCC3)c(=O)c3ccccc3n12)N1CCCCCC1	0.0	-9.2	90.2	8.0	/	/
Cc1cccc(N2CC(C(=O)Nc3cccc(S(=O)(=O)N4CCCCC4)c3)CC2=O)c1C (configuration not stated)	0.0	3.7	106.6	2.0	-3.3	98.0
O=C(O)c1cccc(-n2cccc2/C=C/[N+](=O)[O-])c1	0.3	17.3	123.7	51.0*	30.4	99.5
COc1cc(NS(=O)(=O)c2ccc3c(c2)C(C)(C)C(=O)N3C)cc(OC)c1	-0.2	-3.8	95.3	44.0*	4.2	98.9
Cc1ccc(S(=O)(=O)NCc2ccccc2)cc1C(=O)NCC(C)(C)N1CCOCC1	0.1	-5.3	117.3	0.0	/	/
O=C(Nc1cccc(S(=O)(=O)NC2=NCCC2)c1)C1CC(=O)N(c2ccc3c(c2)OCCO3)C1 (configuration not stated)	0.0	2.8	89.9	1.0	2.2	97.4
O=C(Nc1ccccc1C(=O)O)/C(=C/c1ccc([N+](=O)[O-])cc1)NC(=O)c1ccc(Br)o1	0.1	-10.7	87.2	80.0*	0.0	102.1
COc1ccc(OCCN2CCN(C(=O)c3ccc(OC(F)F)c(OC)c3)CC2)cc1	-0.2	-13.8	86.3	56.0*	-0.4	102.8
CCSc1nc(-c2ccccc2)c(C#N)c(=O)[nH]1	0.0	-0.4	102.8	0.0	/	/
O=C1CSc2ccccc2N1	/	-9.4	/	/	/	/
O=C(COC(=O)c1cccc(OC(F)F)c1)Nc1ncccn1	0.0	8.2	127.4	39.0	9.9	95.5
SMILES	Efflux pump inh	ATG4B inhibitor	CR mimetic SO	GRK2 aptamer HTS	GRK2 CP1	Aptamer quench SP	others
O=C(CCN1C(=O)C2CC=CCC2C1=O)Nc1cccc(S(=O)(=O)N2CCCCC2)c1 (configuration not stated)	0.0	-5.0	89.7	1.0	-8.0	107.9
CC(=O)c1ccc(O)c(CSC2=NCCS2)c1	-0.1	0.4	112.0	0.0	/	/
CN(CC(=O)Nc1cccc(F)c1)C(=O)C1CC(=O)N(Cc2ccco2)C1 (configuration not stated)	-0.3	-3.4	97.8	0.0	/	/
Nc1c(C(=O)NCc2cccs2)nnn1CC(=O)Nc1cccc(Cl)c1	-0.1	-5.7	104.8	42.0*	/	/	GRK2 confirm 2=2.3;FAM quench CP2=97.0
CCNC(=O)NC(=O)COC(=O)CCCSc1nc2ccccc2s1	0.0	37.0	93.7	2.0	/	/
COc1ccc(S(=O)(=O)N(C)CC(=O)N2CCCC2)cc1OC	0.1	-3.1	113.0	2.0	/	/
COc1ccc(Nc2oc(-c3ccccc3)nc2C#N)cc1	-0.2	-30.8	88.4	52.0*	0.1	101.5
ON=Cc1cccn1-c1ccccc1	0.1	3.0	92.7	1.0	/	/
CC(=O)N1CCc2c(sc(NC(=O)CCS(=O)(=O)c3ccc(C)cc3)c2C#N)C1	0.0	1.4	101.4	0.0	/	/	GRK2 confirm 2=23.7;FAM quench CP2=100.0
O=Cc1ccc(N2N=C(c3ccccc3)CC2c2ccccc2)cc1 (configuration not stated)	0.1	3.8	90.9	46.0*	6.3	95.1
Cc1cccc(NC(=O)CSc2c3c(nc4ccccc24)CCC3)n1	0.0	2.9	88.0	0.0	/	/	GRK2 confirm 2=17.9;FAM quench CP2=98.0
Cc1ccc(C(=O)O)cc1N1CCCC1=O	0.0	-3.3	93.8	61.0*	0.3	96.4
COc1ccc(Cl)cc1NC(=O)CN1C(=O)NC(Cc2c[nH]c3ccccc23)C1=O (configuration not stated)	0.1	0.6	109.4	3.0	/	/
Cc1ccc(S(=O)(=O)CCC(=O)NC2CCCC2)cc1	0.0	-3.6	112.9	0.0	/	/	GRK2 confirm 2=-0.5;FAM quench CP2=100.0
O=C(CN1CCOCC1)Nc1ccccc1-c1ccccc1	-0.1	-7.4	90.6	0.0	/	/

Assay outcomes (PubChem BioAssay)
